Measurements as given in PubChem BioAssay (EPA / NIEHS).
Inconclusive results are not listed. Calls of active or inactive are those of the source. The calls were made as follows, unless noted: active = hit-call score of the fitted dose curve at least 0.9, where 1 is the maximum; inactive = score below 0.9.

How the values were obtained:
[1] = read-out: Monokine induced gamma interferon (MIG), CXCL9 (gene 4283); assay: BSK_3C_MIG: BioMAP Diversity Plus: 3C Assay for Monokine induced gamma interferon (MIG) Biomarker Activity (AID 2283021); conditions: primary human endothelial cells (HUVEC); actives raise or lower the signal;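 as to AC50: MIG protein level measured by immunoassay in the treated endothelial cultures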
How it was run: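 Endothelial primary cells (human umbilical vein) are dosed with test chemical in the 3C system. MIG levels are measured by ELISA at 24 h and fitted in both directions relative to DMSO.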

[2] = BSK_3C_SRB: Viability Assessment in the BioMAP Diversity Plus: 3C Assay (AID 2283023); conditions: primary human endothelial cells (HUVEC);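 also: fitted both ways against DMSO so a hit may be signal rise or drop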
How it was run: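 Cytotoxicity readout in parallel HUVEC 3C cultures: after 24 h compound exposure, cells fixed with 10% TCA, stained with 0.1% SRB and read at 560 nm. Gain or loss relative to DMSO fitted.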

[3] = BSK_3C_Vis: BioMAP Diversity Plus: 3C Assay for Morphology Visualization (AID 2283025); conditions: primary human endothelial cells (HUVEC);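 also: fitted both ways so gain or loss versus DMSO counts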
How it was run: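 Morphology read by light microscopy serves as a background control for the multiplexed 3C assay in human umbilical vein endothelial cells, taken 24 h after dosing, with DMSO as the negative control and bidirectional curve fitting.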

[4] = read-out: Pselectin, SELP (gene 6403); assay: BSK_4H_Pselectin: BioMAP Diversity Plus: 4H Assay for Pselectin Biomarker Activity (AID 2283026); conditions: primary human endothelial cells (HUVEC); actives raise or lower the signal
How it was run: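 Endothelial primary cells (human umbilical vein) are dosed, incubated 24 h, and assayed for surface P-selectin by ELISA; responses in either direction are fitted relative to the DMSO negative control.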

[5] = read-out: Thrombomodulin, THBD (gene 7056); assay: BSK_3C_Thrombomodulin: BioMAP Diversity Plus: 3C Assay for Thrombomodulin Biomarker Activity (AID 2283029); conditions: primary human endothelial cells (HUVEC); actives raise or lower the signal
How it was run: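 Endothelial cells from umbilical vein are dosed with test chemical and incubated 24 h. Thrombomodulin is then quantified by ELISA, with DMSO serving as negative control and activity baseline.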

[6] = read-out: Vascular endothelial growth factor receptor 2 (Homo sapiens) (UniProt P35968); assay: BSK_4H_VEGFRII: BioMAP Diversity Plus: 4H Assay for Vascular endothelial growth factor receptor 2 (VEGFR2) Biomarker Activity (AID 2283031); conditions: primary human endothelial cells (HUVEC); actives raise or lower the signal;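 as to AC50: cell-surface VEGFR2 protein level quantified by ELISA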
How it was run: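 Measured by ELISA after 24 h of compound treatment: VEGFR2 on primary human umbilical vein endothelial cells, fitted in both directions relative to DMSO. Parallel cultures received SRB staining (560 nm) for overt cytotoxicity.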

[7] = read-out: Human Leukocyte Antigen - DR isotype (HLADR), HLA-DRA (gene 3122); assay: BSK_BE3C_HLADR: BioMAP Diversity Plus: BE3C Assay for Human Leukocyte Antigen - DR isotype (HLADR) Biomarker Activity (AID 2283032); conditions: primary human bronchial epithelial cells; actives raise or lower the signal
How it was run: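 Chemicals are dosed onto BE3C bronchial epithelial cultures of human origin and left 24 h. HLA-DR is then measured by ELISA, and the endpoint is fitted in both directions using DMSO as the activity baseline.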

[8] = read-out: Vascular cell adhesion molecule 1 (VCAM1), VCAM1 (gene 7412); assay: BSK_4H_VCAM1: BioMAP Diversity Plus: 4H Assay for Vascular cell adhesion molecule 1 (VCAM1) Biomarker Activity (AID 2283033); conditions: primary human endothelial cells (HUVEC); actives raise or lower the signal
How it was run: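 Chemicals are added to primary human umbilical vein endothelial cells. After 24 h, VCAM-1 levels are measured by ELISA. Values come from bidirectional fitting referenced to DMSO.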

[9] = read-out: Interferon-gamma inducible Protein 10 (IP10), CXCL10 (gene 3627); assay: BSK_BE3C_IP10: BioMAP Diversity Plus: BE3C Assay for Interferon-gamma inducible Protein 10 (IP10) Biomarker Activity (AID 2283034); conditions: primary human bronchial epithelial cells; actives raise or lower the signal
How it was run: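 IP-10 quantified by ELISA serves as the endpoint. Cells: primary human bronchial epithelium, read 24 h after compound addition. Activity is derived by bidirectional fitting with DMSO as negative control.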

[10] = read-out: Monokine induced gamma interferon (MIG), CXCL9 (gene 4283); assay: BSK_BE3C_MIG: BioMAP Diversity Plus: BE3C Assay for Monokine induced gamma interferon (MIG) Biomarker Activity (AID 2283035); conditions: primary human bronchial epithelial cells; actives raise or lower the signal
How it was run: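 Dose cells (human primary bronchial epithelial), incubate 24 h, quantify MIG by ELISA, then fit concentration–response in both directions relative to DMSO control.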

[11] = read-out: Transforming growth factor beta 1 (TGFb1), TGFB1 (gene 7040); assay: BSK_BE3C_TGFb1: BioMAP Diversity Plus: BE3C Assay for Transforming growth factor beta 1 (TGFb1) Biomarker Activity (AID 2283036); conditions: primary human bronchial epithelial cells; actives raise or lower the signal
How it was run: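 Bronchial epithelial primary cells are treated with test chemical, then TGF-b1 is quantified by ELISA after 24 hours. Values derive from bidirectional fitting against DMSO, with cytotoxicity checked by SRB staining in parallel cultures.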

[12] = read-out: urokinase plasminogen activator (uPA), PLAU (gene 5328); assay: BSK_BE3C_uPA: BioMAP Diversity Plus: BE3C Assay for urokinase plasminogen activator (uPA) Biomarker Activity (AID 2283038); conditions: primary human bronchial epithelial cells; actives raise or lower the signal
How it was run: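 ELISA for uPA on human primary bronchial epithelial cultures 24 h post-treatment, gain or loss against DMSO. Parallel SRB staining (0.1% after 10% TCA fixation, 560 nm) assessed overt cytotoxicity.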

[13] = read-out: Urokinase-type plasminogen activator receptor (uPAR), PLAUR (gene 5329); assay: BSK_BE3C_uPAR: BioMAP Diversity Plus: BE3C Assay for Urokinase-type plasminogen activator receptor (uPAR) Biomarker Activity (AID 2283039); conditions: primary human bronchial epithelial cells; actives raise or lower the signal
How it was run: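 Steps: dose human primary bronchial epithelial cells, incubate 24 h, measure uPAR by ELISA, then fit gain- or loss-of-signal response bidirectionally relative to DMSO.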

[14] = read-out: Interleukin-6 (IL6), IL6 (gene 3569); assay: BSK_CASM3C_IL6: BioMAP Diversity Plus: CASM3C Assay for Interleukin-6 (IL6) Biomarker Activity for (AID 2283040); conditions: primary human coronary artery smooth muscle cells; actives raise or lower the signal
[15] = biological target: human Vitamin D Receptor (VDR), VDR (gene 7421) (UniProt P11473); assay: ATG_VDR_TRANS: Attagene TRANS-FACTORIAL HepG2 Assay for human Vitamin D Receptor (VDR) (AID 2283022; active = hit-call score of the fitted dose curve at least 0.9, where 1 is the maximum)
human Vitamin D Receptor (VDR), VDR (gene 7421), sequence (P11473 whole entry, looked up, the tested form may be a part): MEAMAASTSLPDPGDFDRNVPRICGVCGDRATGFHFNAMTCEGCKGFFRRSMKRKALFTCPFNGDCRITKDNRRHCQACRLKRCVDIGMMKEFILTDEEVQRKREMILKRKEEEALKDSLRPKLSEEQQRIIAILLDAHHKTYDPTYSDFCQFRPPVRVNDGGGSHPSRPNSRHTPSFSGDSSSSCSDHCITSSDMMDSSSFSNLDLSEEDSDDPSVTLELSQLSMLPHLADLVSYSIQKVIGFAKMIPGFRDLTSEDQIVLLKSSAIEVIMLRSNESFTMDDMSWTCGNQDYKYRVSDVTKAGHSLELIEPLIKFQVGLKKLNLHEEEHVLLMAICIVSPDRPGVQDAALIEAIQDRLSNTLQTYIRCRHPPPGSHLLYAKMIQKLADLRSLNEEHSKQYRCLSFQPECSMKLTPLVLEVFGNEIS
How it was run: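 Transactivation by an exogenous VDR-Gal4 chimera in transiently transfected HepG2 cells was measured as reporter transcript level 24 hours after chemical treatment. RT-PCR products were analysed by capillary electrophoresis and fitted in the positive direction relative to DMSO.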

[16] = BSK_4H_SRB: Viability Assessment in the BioMAP Diversity Plus: 4H Assay (AID 2283027); conditions: primary human endothelial cells (HUVEC);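 also: cells exposed to compound for 24 h before staining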
How it was run: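 HUVEC, 24 h post-dose; 10% TCA fix, 0.1% SRB stain, A560 nm. Total protein = overt cytotoxicity, parallel to biomarker read. Bidirectional fit vs DMSO baseline.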

[17] = read-out: Plasminogen activator inhibitor-1 (PAI1), SERPINE1 (gene 5054); assay: BSK_BE3C_PAI1: BioMAP Diversity Plus: BE3C Assay for Plasminogen activator inhibitor-1 (PAI1) Biomarker Activity (AID 2283037); conditions: primary human bronchial epithelial cells; actives raise or lower the signal
How it was run: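 Values derive from bidirectional fitting against DMSO baseline of PAI-1 levels, measured by ELISA in human bronchial epithelial cells 24 h after compound addition.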

[18] = BSK_BE3C_SRB: Viability Assessment in the BioMAP Diversity Plus: BE3C Assay (AID 2283028); conditions: primary human bronchial epithelial cells
How it was run: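 Cytotoxicity read-out: SRB (0.1%) staining of TCA-fixed (10%) human lung bronchial epithelial cells, absorbance 560 nm, 24 h post-dosing. Curves fitted both directions relative to DMSO.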

[19] = read-out: Matrix Metallopeptidase 1 (MMP1), MMP1 (gene 4312); assay: BSK_BE3C_MMP1: BioMAP Diversity Plus: BE3C Assay for Matrix Metallopeptidase 1 (MMP1) Biomarker Activity (AID 2283024); conditions: primary human bronchial epithelial cells; actives raise or lower the signal
How it was run: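 MMP1 signal, measured by ELISA after a 24 h chemical exposure of human primary bronchial epithelial cells, is analysed with bidirectional fitting using DMSO as negative control.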

[20] = read-out: Urokinase-type plasminogen activator receptor (uPAR), PLAUR (gene 5329); assay: BSK_4H_uPAR: BioMAP Diversity Plus: 4H Assay for Urokinase-type plasminogen activator receptor (uPAR) Biomarker Activity (AID 2283030); conditions: primary human endothelial cells (HUVEC); actives raise or lower the signal
How it was run: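 uPAR level read by ELISA on HUVEC cultures (BioMAP 4H) 24 h post-dosing, analyzed for gain or loss relative to DMSO. Parallel SRB staining assessed overt cytotoxicity.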

Measured: AC50

Cc1cc(CCC(=O)OCCOCCOCCOC(=O)CCc2cc(C)c(O)c(C(C)(C)C)c2)cc(C(C)(C)C)c1O
active: [2] 28.1 µM | [9] 10.1 µM | [11] 17.8 µM
inactive: [1] | [3] | [4] | [5] | [6] | [7] | [8] | [10] | [12] | [13] | [14]

CC=Cc1ccc(OCC)c(O)c1
inactive: [1] | [15] | [2] | [3] | [4] | [5] | [6] | [7] | [8] | [9] | [10] | [11] | [12] | [13] | [14]

CSCCC=O
inactive: [1] | [15] | [2] | [3] | [4] | [5] | [6] | [7] | [8] | [9] | [10] | [11] | [12] | [13] | [14]

CC(C=O)Cc1ccc(C(C)(C)C)cc1 (stereo not given)
inactive: [1] | [15] | [5] | [10] | [11] | [12] | [13]
active: [2] 31.2 µM | [3] 37.8 µM | [4] 31.1 µM | [6] 32.9 µM | [7] 28.9 µM | [8] 34.5 µM | [9] 29.7 µM | [14] 28.5 µM

IC(I)I
inactive: [1] | [2] | [3] | [4] | [16] | [5] | [6] | [7] | [8] | [9] | [10] | [11] | [17] | [12] | [13] | [14]

CC(=O)c1c(C)c([N+](=O)[O-])c(C(C)(C)C)c([N+](=O)[O-])c1C
inactive: [1] | [2] | [3] | [4] | [18] | [5] | [6] | [7] | [8] | [9] | [10] | [11] | [12] | [13] | [14]

COc1cc(Cl)c(OC)cc1N
inactive: [1] | [2] | [3] | [4] | [5] | [6] | [7] | [8] | [9] | [10] | [11] | [17] | [12] | [13] | [14]

C[C@@H]1CCN(C(=O)[C@H](CCCN=C(N)N)NS(=O)(=O)c2cccc3c2NC[C@H](C)C3)[C@@H](C(=O)O)C1
inactive: [1] | [2] | [3] | [4] | [5] | [6] | [7] | [8] | [9] | [10] | [11] | [12] | [13] | [14]

O=C1c2ccccc2C(=O)c2c(O)ccc(O)c21
inactive: [1] | [2] | [4] | [5] | [6] | [7] | [8] | [9] | [10] | [11] | [12] | [13] | [14]
active: [3] 13.6 µM

CCCCOC(=O)CCCCCCCC(=O)OCCCC
inactive: [1] | [15] | [2] | [3] | [4] | [5] | [6] | [7] | [8] | [9] | [10] | [11] | [12] | [13] | [14]

CCN(CC)C(=O)N(CC)CC
inactive: [1] | [15] | [2] | [3] | [4] | [5] | [6] | [7] | [8] | [9] | [10] | [11] | [12] | [13] | [14]

Oc1c(Cl)cc(Cl)c(Cl)c1Cc1c(O)c(Cl)cc(Cl)c1Cl
inactive: [15] | [5] | [11] | [12]
active: [1] 31.1 µM | [2] 5.1 µM | [19] 2.26 µM | [3] 13.7 µM | [4] 1.05 µM | [6] 0.675 µM | [7] 0.634 µM | [8] 12.8 µM | [9] 8.17 µM | [10] 8.39 µM | [13] 20 µM | [14] 7.83 µM

CC(C)(C)CC(C)(C)c1ccc(OCCOCC[N+](C)(C)Cc2ccccc2)cc1
active: [1] 8.17 µM | [2] 4.62 µM | [3] 9.69 µM | [4] 5 µM | [7] 7.59 µM | [8] 7.35 µM | [9] 8.05 µM | [10] 8.97 µM | [17] 0.992 µM | [12] 5 µM | [13] 3.16 µM | [14] 8 µM
inactive: [15] | [5] | [11]

CS(=O)(=O)OCCCCOS(C)(=O)=O
inactive: [1] | [2] | [3] | [4] | [5] | [6] | [7] | [8] | [9] | [10] | [11] | [17] | [12] | [13] | [14]

CC(C)(N=C=O)c1cccc(C(C)(C)N=C=O)c1
inactive: [1] | [2] | [3] | [4] | [16] | [5] | [20] | [6] | [7] | [8] | [9] | [10] | [11] | [12] | [13] | [14]

C1=CC2C3C=CC(C3)C2C1 (stereo not given)
inactive: [1] | [2] | [3] | [4] | [18] | [5] | [6] | [7] | [8] | [9] | [10] | [11] | [12] | [13] | [14]
